{"source": "PubChem BioAssay (Tox21)", "note": "Records with an inconclusive call do not appear. Active and inactive are the calls of the source. Calls follow the shape of the full dose curve. % is scaled to controls: 0 for no effect and ±100 for the full control effect."}
{"assay": "qHTS assay to identify small molecule agonists of the endoplasmic reticulum stress response signaling pathway - cell viability counter screen (AID 1159517);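 also: HeLa cells carrying an ER stress response element beta-lactamase reporter; nearly all actives have a fitted effect of over 50% in size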", "details": "ESRE-bla HeLa viability, CellTiter-Glo luminescence, 5 h; series mostly up to 61 µM", "outline": "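Cells, HeLa ESRE-bla; density, 1,500/well; dosing, 5 hr at 37 C, 5% CO2; readout, CellTiter-Glo luminescence after 30 min RT.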"}
{"smiles": "Cc1cc(C)cc([N+](=O)[O-])c1", "outcome": "inactive"}
{"smiles": "COc1cc([N+](=O)[O-])ccc1N", "outcome": "inactive"}
{"smiles": "CCC(O)C(C)(C)C", "note": "(stereo not drawn)", "outcome": "inactive"}
{"smiles": "OC(CCN1CCCCC1)(c1ccccc1)c1ccccc1", "outcome": "inactive"}
{"smiles": "Oc1ccccc1Cc1ccccc1O", "outcome": "inactive"}
{"smiles": "O=c1[nH]c(=O)c2[nH]c(=O)[nH]c2[nH]1", "activity change, negative = cytotoxicity": "-24.3% [at 6.95 µM] (inactive)"}
{"smiles": "CN(C)CCCNCCC#N", "outcome": "inactive"}
{"smiles": "Cc1ccc2c(c1)c1c3n2CCNC3CCC1", "note": "(stereo not drawn)", "outcome": "inactive"}
{"smiles": "C1=CCC(c2ccccc2)CC1", "note": "(stereo not drawn)", "outcome": "inactive"}
{"smiles": "Cc1ccccc1OCC1CO1", "note": "(stereo not drawn)", "outcome": "inactive"}
{"smiles": "CCCCCCCCCCCCCC(=O)OC", "outcome": "inactive"}
{"smiles": "OC[C@@H](O)[C@H](O)[C@@H](O)[C@@H](O)CO", "outcome": "inactive"}
{"smiles": "CC(C)COC(=O)CCCCC(=O)OCC(C)C", "outcome": "inactive"}
{"smiles": "CCC1COC(=O)O1", "note": "(stereo not drawn)", "outcome": "inactive"}
{"smiles": "CCS(=O)(=O)CCn1c([N+](=O)[O-])cnc1C", "outcome": "inactive"}
{"smiles": "CCCCCC1Nc2cc(C(F)(F)F)c(S(N)(=O)=O)cc2S(=O)(=O)N1", "note": "(stereo not drawn)", "outcome": "inactive"}
{"smiles": "CCCCCCCCOC(C)=O", "outcome": "inactive"}
{"smiles": "O=C(Nc1cccc(C2=NCCN2)c1)Nc1cccc(C2=NCCN2)c1", "outcome": "inactive"}
{"smiles": "CC(=O)OCC(=O)[C@@]1(O)[C@H](OC(C)=O)C[C@H]2[C@@H]3CCC4=CC(=O)C=C[C@]4(C)[C@@]3(F)[C@@H](O)C[C@@]21C", "outcome": "inactive"}
{"smiles": "CNC(=O)C(c1ccccc1)c1ccccc1", "outcome": "inactive"}
{"smiles": "CC(CC(=O)O)CC(C)(C)C", "note": "(stereo not drawn)", "outcome": "inactive"}
{"smiles": "CCOc1ccc(NC(=O)OC(C)C)cc1OCC", "outcome": "inactive"}
{"smiles": "NS(=O)(=O)c1ccccc1OC(F)(F)F", "outcome": "inactive"}
{"smiles": "CC(=O)c1ccc2c(c1)CCCC2", "outcome": "inactive"}
{"smiles": "CCC1Nc2cc(Cl)c(S(N)(=O)=O)cc2S(=O)(=O)N1", "note": "(stereo not drawn)", "outcome": "inactive"}
{"smiles": "CCCCOC(=O)C(C)OC(=O)CCC", "note": "(stereo not drawn)", "outcome": "inactive"}
{"smiles": "CC1=NN(c2ccc(S(=O)(=O)O)cc2)C(=O)C1N=Nc1ccccc1", "note": "(stereo not drawn)", "outcome": "inactive"}
{"smiles": "C=CCOCC(CO)(COCC=C)COCC=C", "outcome": "inactive"}
{"smiles": "Nc1cc(Cl)cc(S(=O)(=O)O)c1O", "outcome": "inactive"}
{"smiles": "O=C1OC(=O)c2cc(Oc3ccc4c(c3)C(=O)OC4=O)ccc21", "outcome": "inactive"}
{"smiles": "O=C(Oc1ccccc1C(=O)O)c1ccccc1O", "outcome": "inactive"}
{"smiles": "O=C(O)c1ccc(OCCN2CCCCC2)cc1", "outcome": "inactive"}
{"smiles": "CC(C)CCO", "outcome": "inactive"}
{"smiles": "COCCOCCOCCOC", "outcome": "inactive"}
{"smiles": "CC(=O)OC(C(=O)c1ccccc1)c1ccccc1", "note": "(stereo not drawn)", "outcome": "inactive"}
{"smiles": "N#CCCOCCOCCC#N", "outcome": "inactive"}
{"smiles": "O=C(COCCOCCOCC(=O)Nc1c(I)cc(I)c(C(=O)O)c1I)Nc1c(I)cc(I)c(C(=O)O)c1I", "outcome": "inactive"}
{"smiles": "C[CH2][Ge]([Cl])([CH2]C)[CH2]C", "outcome": "inactive"}
